Gal4-VP16 FLuc: Gal4-VP16 reporter inhibition counter-screen | Drosophila S2 Gal4-VP16 UAS-luciferase, luminescence, 20 h | Potency, µM (series often up to 53.6 µM), inactives show top-dose activity, negative = inhibition, actives largely listed as inhibitors | hit rate 3.5% among 310,000 | AID 2546;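 also: Gal4-VP16 expression switched on by copper sulfate through the metallothionein promoter; potency is read from the fitted curve at half-maximal effect; % is scaled to controls: 0 for no effect and ±100 for the full control effect; nearly all actives have a fitted effect of over 50% in size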
CtBP-E1A inh: inhibitors of CtBP/E1A interaction. AID 651724. AlphaScreen GST-E1A/His-CtBP binding, 1536-well; stronger effect = lower value. activity change, % (concentration not given with the values). hit rate 0.49% among 340,000; in the data active = activity change below about -65%; inconclusive = mostly about -30% to -63%; also: % is scaled to controls: 0 for no effect and ±100 for the full control effect
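AlphaScreen with 125 nM GST-E1A and 125 nM His-CtBP (5X stocks) in Tris pH 8.0, 300 mM NaCl, BSA, Tween 20, TCEP. Compounds preincubated 2 h at 37 deg C, then glutathione donor/nickel acceptor beads added for 1 h at 37 deg C in dark.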
RORg inh: inhibitors of mouse ROR gamma transcriptional activity; hit rate 5.4% among 310,000; Potency, µM (highest dose often 53.6 µM), without a hit: top-dose activity change, negative = inhibition, usual class: inhibitors; Drosophila S2 Gal4-RORgamma UAS-luciferase reporter, 20 h; P51450; also: potency is read from the fitted curve at half-maximal effect; % is scaled to controls: 0 for no effect and ±100 for the full control effect; nearly all actives have a fitted effect of over 60% in size
Target sequence (P51450 whole entry, looked up, the tested form may be a part): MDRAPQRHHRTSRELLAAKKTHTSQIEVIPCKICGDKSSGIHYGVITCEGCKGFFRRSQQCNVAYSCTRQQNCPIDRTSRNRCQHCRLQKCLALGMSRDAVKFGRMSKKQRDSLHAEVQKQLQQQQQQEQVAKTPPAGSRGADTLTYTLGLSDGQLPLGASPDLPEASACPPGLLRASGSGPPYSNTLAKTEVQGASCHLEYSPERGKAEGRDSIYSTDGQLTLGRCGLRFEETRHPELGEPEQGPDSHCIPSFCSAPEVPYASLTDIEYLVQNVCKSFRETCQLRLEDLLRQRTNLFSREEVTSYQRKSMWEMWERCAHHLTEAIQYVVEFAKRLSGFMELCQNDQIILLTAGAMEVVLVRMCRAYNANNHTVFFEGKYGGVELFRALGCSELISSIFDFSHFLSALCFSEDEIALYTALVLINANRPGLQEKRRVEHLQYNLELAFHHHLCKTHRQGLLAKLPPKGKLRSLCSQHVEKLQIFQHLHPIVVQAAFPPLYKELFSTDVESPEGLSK
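Luciferase reporter read in Schneider cells carrying Gal4-RORγ (mouse) and UAS-Photinus luciferase; cells given compound 1 h before 700 uM copper sulfate induction, then incubated 20 h at ambient temperature.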
p53 reactivation: mutant p53 re-activation in reporter cells. H1299 p53-A138V BP100-luciferase reporter, luminescence, 24 h. Potency, µM (series often up to 92.2 µM), inactives show at the highest dose activity change, positive = activation, actives largely listed as activators. hit rate 0.063% among 320,000; also: potency is read from the fitted curve at half-maximal effect; % of control where 0% means no effect; nearly all actives have a fitted effect of over 45% in size
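p53-null H1299 cells stably carrying temperature-sensitive p53-A138V and a BP100-luciferase reporter were pinned with compounds (4-point, 1:5 series) and held 24 hrs at 37 deg C. Luminescence was read 10 min after detection reagent.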
Six1-Eya2 inh: Six1/Eya2 interaction inhibition; Q15475+O00167; AlphaScreen GST-Six1/His-Eya2 binding, biochemical; stronger effect = lower value; activity change, % (concentration not given with the values); hit rate 0.56% among 360,000; AID 651725; in the data active = activity change below about -65%; inconclusive = mostly about -30% to -63%; also: % is scaled to controls: 0 for no effect and ±100 for the full control effect
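Compounds are tested against tagged Six1 and Eya2 proteins bridged by glutathione donor and nickel acceptor beads; after a one-hour incubation at 37 °C without light, AlphaScreen emission is recorded.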
Numbers without * were called inactive; ? = inconclusive; nt = no result given; [ ] = dose if it differs, or a comment. A selection: hits, their analogues and other compounds. The true share with any hit is near 5.4%. Unless noted, calls follow the shape of the dose curve; as a rule, active = well fitted curve in the direction sought with a large enough effect; inconclusive = small, poorly fitted or top-dose-only effect, or another doubt; inactive = no such curve, though single readings can be large; an effect the other way counts as inactive or inconclusive.

SMILES	Gal4-VP16 FLuc	CtBP-E1A inh	RORg inh	p53 reactivation	Six1-Eya2 inh
O=S(=O)(CCc1ccccc1)c1nc2ccccc2s1	-9%	nt	-32%	nt	nt
Cc1oc2cc3oc(=O)c(CCC(=O)NCCC(=O)O)c(C)c3cc2c1C	-12%	nt	-7%	5%	-13
O=C(/C=C/c1ccccc1)NC(=S)Nc1ccccc1C(=O)NC1CCCCC1	?	7	11µM*	-3%	1
CN1CCN(c2ccc(NC(=S)NC(=O)c3cccc4c(Cl)cccc34)cc2)CC1	-13%	-9	?	28%	-5
O=C(N/N=C/c1cnc(N2CCCCC2)s1)c1ccc(Cl)cc1	?	nt	2.2µM*	-5%	0
COc1ccc(-c2cc(NCc3ccccn3)n3ncnc3n2)cc1	?	nt	2.8µM*	-5%	-10
Cc1cccc(N2CCN(C(=O)CSCc3c(C)noc3C)CC2)c1C	10µM*	5	?	?	4
O=C(Nc1nc2cc3c(cc2s1)OCCO3)c1ccncc1	-21%	3	-30%	-4%	-5
CC(C)NC(=S)N/N=C1\CCCCc2ccccc21	2µM*	nt	0.79µM*	5%	-21
Cc1ccccc1C(=O)NNC(=O)Nc1ccccc1	-4%	nt	-34%	1%	nt
COc1ccc(C(=O)NC(=S)Nc2ccc(CN3CCCCC3)cc2)cc1Cl	?	9	20µM*	-2%	-29
COc1cc2[nH]c(=S)n(C3CC3)c(=O)c2cc1OC	18µM*	-5	3.5µM*	-4%	-16
CCOC(=O)Cc1c(C)nc2c(-c3ccccc3)c(-c3ccccc3)[nH]n2c1=O	?	?	13µM*	4%	-75*
O=C(Nc1ccc2nc3n(c(=O)c2c1)CCCCC3)c1c(F)ccc([N+](=O)[O-])c1F	7.9µM*	-12	-94%	-23%	-12
Cn1c2ccccc2c2cc(/C=N/NC(=O)c3cc(O)cc(O)c3)ccc21	-13%	?	-29%	-11%	?
Cc1[nH]n(-c2ccccc2)c(=O)c1N=Nc1cccc(C(=O)O)c1	2.8µM*	-6	?	-12%	-4
O=C1C(NS(=O)(=O)c2ccc(Br)cc2)=C(N2CCCCC2)C(=O)c2ccccc21	?	nt	-44%	15%	?
C=CC[C@@H]1C=C[C@@H](O/N=C\[C@@H](OC)[C@H](C)/C=C\CC(=O)OC)[C@@H](CO)O1	2%[10 µM]	nt	1%[10 µM]	nt	nt
Cc1ccc(N2C(=S)N=C(Nc3ccccc3C)C23CCOC(C)(C)C3)cc1 (stereo not drawn)	13µM*	13	4.5µM*	-8%	2
CCCc1c(C(=O)N/N=C/c2ccco2)nnn1-c1nonc1N	4%	-3	0%	-2%	5
CC(=O)OCCN1c2ccccc2Sc2cnccc21	nt	-7	nt	nt	-1
O=C(CS(=O)(=O)c1ccccc1)c1ccc2c(c1)OCCO2	?	5	?	?	2
CCCCCCCCCCCCC/C=C/[C@@H](O)[C@H](CO)NC(=O)CCCCCCC	3%	nt	-34%	nt	nt
CC1CCN(c2ccccc2NC(=S)NC(=O)C(C)(C)C)CC1	?	-13	1.6µM*	10%	-13
Cc1ccc(N(C(=O)c2snc(C(N)=O)c2N)C(C(=O)NCCC(C)C)c2ccco2)cc1 (stereo not drawn)	-11%[10 µM]	4	40%	0%	-6
O=C(CSc1nncn1-c1ccccn1)Nc1cccc(Cl)c1	-11%	9	8%	-4%	1
CCC(C)NC(=S)Nc1ccccc1OC (stereo not drawn)	-1%	-6	5%	3%	15
Cc1ccc(C(=O)NC(=S)Nc2cccc3nsnc23)cc1	26%	0	-18%	-1%	-4
Cc1ccc(-c2csc(N3CCN(c4cc5c(cc4Cl)nc(-c4ccncc4)n5CCN4CCCCC4)CC3)n2)cc1	-25%	nt	8.9µM*	4%	-13
COc1cc2[nH]c(Cl)c([N+](=O)[O-])c2cc1OC	3%	-21	-2%	-2%	-17

Source: PubChem BioAssay
